Assay results taken from PubChem BioAssay (Tox21).
Results filed as inconclusive are left out. Active and inactive are the calls of the source. Unless noted, calls come from the whole dose curve; as a rule, active = well fitted curve in the direction sought with a large enough effect in the repeat runs; inconclusive = weak or mixed curves; inactive = no such curve, though single readings can be large; an effect the other way counts as inactive or inconclusive.

Assays:
[1] = qHTS RealTime-Glo MT Cell Viability Assay in HEK293 cells - 8 hour (AID 1224887); note: top concentration of the series differs between compounds; nearly all actives have a fitted effect of over 50% in size
In short: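 HEK293 + NanoLuc + prosubstrate, 600 cells/well; 5 h, 37 C/5% CO2; compound 23 nL in DMSO by pintool; 37 C; luminescence read at 0, 8, 16, 24, 32 and 40 h time points.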

[2] = A CellTox Green Cytotoxicity Assay to monitor cytotoxicity in HEK293 cells - 16 hour (AID 1224888); note: nearly all actives have a fitted effect of over 35% in size; note: potency is the fitted concentration of half-maximal effect
In short: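 Tox21 screen in HEK293: membrane-impermeant cyanine dye fluoresces on binding dead-cell DNA; compound pinned 5 h post-seeding, plates held at 37 C, signal read repeatedly through 40 h.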

[3] = qHTS RealTime-Glo MT Cell Viability Assay in HepG2 cells - 0 hour (AID 1224889); note: nearly all actives have a fitted effect of over 50% in size; note: potency is the fitted concentration of half-maximal effect
In short: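 Luminescence read-out: viable HepG2 cells reduce a prosubstrate to a NanoLuc substrate, giving a signal proportional to live cell number. Reads taken at 0, 8, 16, 24, 32 and 40 h of compound exposure at 37 C.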

[4] = A CellTox Green Cytotoxicity Assay to monitor cytotoxicity in HepG2 cells - 8 hour (AID 1224890); note: nearly all actives have a fitted effect of over 45% in size; note: potency is the fitted concentration of half-maximal effect
In short: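 Measurements at 0, 8, 16, 24, 32 and 40 h of treatment captured CellTox Green fluorescence in HepG2 cells that had been co-plated with reagent and preincubated 5 h at 37 C/5% CO2.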

[5] = qHTS assay to identify small molecule antagonists of the estrogen receptor alpha (ER-alpha) signaling pathway using the BG1 cell line in the presence of 0.1 nM 17-beta-estradiol - cell viability counter screen (AID 1259241); note: nearly all actives have a fitted effect of over 40% in size
In short: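 The cell line endogenously expresses full-length ER-alpha and carries four EREs driving luciferase. Cells are cultured 5 days hormone-free, treated 22 hr with compounds and 0.1 nM estradiol, then viability is read by fluorescence.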

[6] = qHTS assay to identify small molecule antagonists of the androgen receptor (AR) signaling pathway using the MDA cell line in the presence of 0.5 nM R1881 - cell viability counter screen (AID 1259242); note: nearly all actives have a fitted effect of over 45% in size
In short: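 Concentration-response screen of compounds for toxicity in MDA-kb2 reporter cells: 16 hr at 37C with 0.5 nM R1881, endpoint live-cell protease fluorescence measured in the reporter wells.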

[7] = qHTS assay to identify small molecule HDAC inhibitors (AID 1259364);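 note: wild-type HCT-116 cells with endogenous class I/II HDAC activity; top concentration of the series differs between compounds; nearly all actives have a fitted effect of over 45% in size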
In short: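 Screening used wild-type human colon HCT-116 cells incubated overnight, dosed with compounds for 2 hours, and assayed with a homogeneous luminogenic HDAC I/II reagent for 30 minutes at room temperature.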

[8] = qHTS assay to identify small molecule phospholipidosis (PLD) inducers (AID 1259344; active = well fitted curve in the direction sought with a large enough effect; an effect the other way counts as inactive or inconclusive)
In short: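 Phospholipid accumulation was scored by imaging: fixed, Hoechst-counterstained HepG2 cells stained with LipidTOX Red after 24 h compound exposure at 37 C. Read-outs were pit count and pit intensity per well or per cell, with amiodarone and DMSO controls.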
% is set by controls: 0 for no effect and ±100 for the full control effect.

C=C(C)C(=O)OCCOC1CC2CC1C1C=CCC21 (stereo unspecified)
inactive: outcome [1] | Potency [2] | Potency [3] | Potency [4] | outcome [5] | outcome [6] | Potency [7]

C=CCCCCCCCCCCCCCC
inactive: activity change, negative = cytotoxicity [1] -3.89% [at 15.8 µM] | activity change [2] -0.657% [at 15.8 µM, active compounds read high] | activity change, negative = cytotoxicity [3] 10.7% [at 15.8 µM] | cytotoxicity increase [4] 8.14% [at 15.8 µM] | activity change, negative = cytotoxicity [5] 0.733% [at 19 µM] | viability change, negative = cytotoxic [6] 1.94% [at 19 µM] | activity change, negative = inhibition [7] 0.0889% [at 19 µM]

CCCCCCCCS(=O)(=O)O
inactive: outcome [1] | Potency [2] | Potency [3] | Potency [4] | outcome [5] | outcome [6] | Potency [7]

COC(=O)N/N=C/c1c[n+]([O-])c2ccccc2[n+]1[O-]
active: Potency [2] 21.3 µM | Potency [4] 26.8 µM
inactive: outcome [1] | Potency [3] | outcome [5] | outcome [6] | Potency [8] | Potency [7]

C/C=C/C(=O)CCCC
inactive: outcome [1] | Potency [2] | Potency [3] | Potency [4] | outcome [5] | outcome [6] | Potency [7]

N=C(N)N
inactive: outcome [1] | Potency [2] | Potency [3] | Potency [4] | outcome [5] | outcome [6] | Potency [8]

CNCCc1ccccn1
inactive: outcome [1] | Potency [2] | Potency [3] | Potency [4] | outcome [5] | outcome [6] | Potency [8] | Potency [7]

CCCCCCCCOCCC#N
inactive: outcome [1] | Potency [2] | Potency [3] | Potency [4] | outcome [5] | outcome [6] | Potency [7]

C[n+]1ccccc1/C=N/O
inactive: outcome [1] | Potency [2] | Potency [3] | Potency [4] | outcome [5] | outcome [6] | Potency [8] | Potency [7]

CCCOc1ccc(C(=O)OCCN(CC)CC)cc1N
inactive: outcome [1] | Potency [2] | Potency [3] | Potency [4] | outcome [5] | outcome [6] | Potency [8] | Potency [7]

NC[C@H]1O[C@H](O[C@H]2[C@H](O)[C@@H](O[C@H]3O[C@H](CO)[C@@H](O)[C@H](N)[C@H]3O)[C@H](N)C[C@@H]2N)[C@H](N)[C@@H](O)[C@@H]1O
inactive: activity change, negative = cytotoxicity [1] 14.7% [at 15.8 µM] | activity change [2] 2% [at 15.8 µM, active compounds read high] | activity change, negative = cytotoxicity [3] 5.28% [at 15.8 µM] | cytotoxicity increase [4] 0.922% [at 15.8 µM] | activity change, negative = cytotoxicity [5] 2.9% [at 19 µM] | viability change, negative = cytotoxic [6] -0.928% [at 19 µM] | Potency [8] | activity change, negative = inhibition [7] 0.718% [at 19 µM]

O=C1CC2(CCCC2)CC(=O)N1CCNCC1COc2ccccc2O1 (stereo unspecified)
inactive: outcome [1] | Potency [2] | Potency [3] | Potency [4] | outcome [5] | outcome [6] | Potency [8]

COc1cc(NS(=O)(=O)c2ccc(N)cc2)ncn1
inactive: outcome [1] | Potency [2] | Potency [3] | Potency [4] | outcome [5] | outcome [6] | Potency [8] | Potency [7]

CCCCCC(=O)CC
inactive: outcome [1] | Potency [2] | Potency [3] | Potency [4] | outcome [5] | outcome [6] | Potency [7]

O=C(CCBr)N1CCN(C(=O)CCBr)CC1
inactive: outcome [1] | Potency [2] | Potency [3] | Potency [4] | outcome [5] | outcome [6] | Potency [8] | Potency [7]

Cc1ccc(S(=O)(=O)NC(=O)NN2CC3CCCC3C2)cc1 (stereo unspecified)
inactive: outcome [1] | Potency [2] | Potency [3] | Potency [4] | outcome [5] | outcome [6] | Potency [8] | Potency [7]

CC[N+](C)(CC)CC
inactive: outcome [1] | Potency [2] | Potency [3] | Potency [4] | outcome [5] | outcome [6] | Potency [7]

C[C@]12C=CC(=O)C=C1[C@@H](F)C[C@@H]1[C@@H]2[C@@H](O)C[C@@]2(C)[C@H]1CC[C@]2(O)C(=O)CO
active: Potency [3] 10.7 µM
inactive: outcome [1] | Potency [2] | Potency [4] | outcome [5] | outcome [6] | Potency [8] | Potency [7]

C[C@@H]1NC(=O)[C@@H](N)CNC(=O)[C@H](C2CCNC(N)=N2)NC(=O)/C(=C/NC(N)=O)NC(=O)[C@H](CNC(=O)C[C@@H](N)CCCN)NC1=O (stereo partly specified)
inactive: activity change, negative = cytotoxicity [1] 0.186% [at 0.29 µM] | activity change [2] 17.5% [at 0.29 µM, active compounds read high] | activity change, negative = cytotoxicity [3] 5.25% [at 0.29 µM] | cytotoxicity increase [4] -1.65% [at 0.29 µM] | activity change, negative = cytotoxicity [5] 6.75% [at 0.349 µM] | viability change, negative = cytotoxic [6] 2.87% [at 0.349 µM] | Potency [8] | activity change, negative = inhibition [7] -0.0991% [at 0.349 µM]

CC(C)(Sc1cc(C(C)(C)C)c(O)c(C(C)(C)C)c1)Sc1cc(C(C)(C)C)c(O)c(C(C)(C)C)c1
inactive: outcome [1] | Potency [2] | Potency [3] | Potency [4] | outcome [5] | outcome [6] | Potency [7]

Cc1ccccc1OCC(=O)O
inactive: outcome [1] | Potency [2] | Potency [3] | Potency [4] | outcome [5] | outcome [6] | Potency [7]

Cc1cc(N)no1
inactive: outcome [1] | Potency [2] | Potency [3] | Potency [4] | outcome [5] | outcome [6] | Potency [7]

COC(=O)c1ccccc1Cl
inactive: outcome [1] | Potency [2] | Potency [3] | Potency [4] | outcome [5] | outcome [6] | Potency [7]

CC(C)(C)C(=O)CCc1ccc(Cl)cc1
inactive: outcome [1] | Potency [2] | Potency [3] | Potency [4] | outcome [5] | outcome [6] | Potency [7]

COC(=O)C(c1ccccc1Cl)N1CCc2sccc2C1 (stereo unspecified)
inactive: outcome [1] | Potency [2] | Potency [3] | Potency [4] | outcome [5] | outcome [6] | Potency [8] | Potency [7]
